MEKK3 PB1 HTS – modulators of MEKK3-MEK5 PB1 binding, primary screen, biochemical, wildtype MEKK3, multiplex bead flow cytometry, Alexa488-MEK5; Mitogen-activated protein kinase kinase kinase 3 (Homo sapiens), Q99759; bead-based flow cytometry, Alexa488-MEK5 binding to MEKK3; actives lie on both sides; 0 = blocked by unlabeled MEK5, 100 = vehicle; binding response (% of control), % at 10 µM; 290,000 tested, 1.4% active; AID 1529, 2009;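 active means binding response more than 3 SD above or below the average of its plate-row segment, actives on both sides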;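 further: Alexa488 bead fluorescence after subtracting the streptavidin-only scavenger bead signal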
MEKK2mut PB1 HTS – MEK5 binding signal on mutant MEKK2 PB1, primary screen, biochemical, multiplex bead flow cytometry, Alexa488-MEK5. Alexa488-MEK5 binding to MEKK2 mutant. percent response, % at 10 µM. 290,000 tested, 0.35% active; in the data active means percent response above about 24%, passing the limit was not always enough
Rce1 inhib – yeast Rce1p protease inhibitors, primary screen, biochemical, fluorescence, cell-free homogeneous; CAAX prenyl protease 2 (Saccharomyces cerevisiae (strain ATCC 204508 / S288c)), Q03530; yeast membranes, quenched prenylated peptide cleavage fluorescence; calls only; 290,000 tested, 0.27% active;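 active means fall in fluorescence gain of 50% or more versus controls, with final raw signal at or below 3038400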;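 further: plate controls were neutral control wells for no effect and wells lacking membranes for full effect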
Target sequence (Q03530 whole entry, looked up): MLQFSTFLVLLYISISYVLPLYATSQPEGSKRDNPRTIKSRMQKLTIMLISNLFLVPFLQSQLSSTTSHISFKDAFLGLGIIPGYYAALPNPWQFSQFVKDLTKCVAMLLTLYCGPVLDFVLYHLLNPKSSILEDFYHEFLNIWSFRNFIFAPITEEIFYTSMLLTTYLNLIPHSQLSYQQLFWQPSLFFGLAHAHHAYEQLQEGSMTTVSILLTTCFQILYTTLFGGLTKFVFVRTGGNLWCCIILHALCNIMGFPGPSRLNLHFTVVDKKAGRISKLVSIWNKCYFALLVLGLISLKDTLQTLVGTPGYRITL
UBC13 inh – UBC13 polyubiquitin chain formation inhibitors, primary screen, biochemical, TR-FRET, uHTS; Ubiquitin-conjugating enzyme E2 N (Homo sapiens), P61088; inhibition, % at 20 µM; AID 485273, 2010; 330,000 tested, 0.47% active; in the data active means inhibition above about 45%, passing the limit was not always enough
Target sequence (P61088 whole entry, looked up): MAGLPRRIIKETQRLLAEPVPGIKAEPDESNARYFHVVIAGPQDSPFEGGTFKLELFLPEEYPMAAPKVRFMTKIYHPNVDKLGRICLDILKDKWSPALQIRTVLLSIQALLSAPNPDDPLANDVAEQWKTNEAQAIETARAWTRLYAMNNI
MEKK2 WT-MEK5 – modulators of MEK5 binding to wildtype MEKK2, primary screen, biochemical, multiplex bead flow cytometry, Alexa488-MEK5. Alexa488-MEK5 binding to MEKK2 WT; actives lie on both sides. binding response (% of control), % at 10 µM. 290,000 tested, 1.1% active. AID 1531, 2009; in the data active means binding response below about 67% or above about 130%
MEKK2wt confirm – modulators of MEK5 binding to wildtype MEKK2, confirmation, biochemical, single concentration, multiplex bead flow cytometry; Alexa488-MEK5 binding to MEKK2 WT; actives lie on both sides; 5,900 tested, 2.4% active; binding response (% of control), % at 10 µM; shares compounds with MEKK3 PB1 HTS; in the data active means binding response below about 16% or above about 210%; inactive means in between
MEKK2mut confirm – mutant MEKK2 PB1-MEK5 binding signal retest – biochemical, single concentration, multiplex bead flow cytometry, confirmation; Alexa488-MEK5 binding to MEKK2 mutant; shares compounds with MEKK3 PB1 HTS; AID 1893, 2009; 5,900 tested, 2% active; percent response, % at 10 µM; in the data active means percent response mostly above about 71%, no sharp cut-off; inactive means mostly below about 38%;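 further: higher means compound restores mutant binding toward wildtype level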
MEKK3 confirm – MEKK3 wild-type PB1 binding to MEK5, inhibitors, confirmation, biochemical, bead multiplex flow cytometry, single concentration, wildtype. shares compounds with MEKK3 PB1 HTS. Alexa488-MEK5 binding to MEKK3; active compounds read low. binding response (% of control), % at 10 µM. 5,900 tested, 1.8% active;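 active means binding response below 72% of control, or above a set upper limit, though filed actives all read lower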;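 further: 100% = DMSO only wells and 0% = binding blocked by excess unlabeled MEK5; lower values mean stronger disruption of MEK5 binding to MEKK3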
Casp3 counter – CASP3 inhibitor validation, counterassay for project on UBE2N polyubiquitination blockers, biochemical, one dose; shares compounds with UBC13 inh; Recombinant caspase-3, Caspase-Glo 3/7 luminescence, 60 min; inhibition, % at 20 µM; 1,400 tested, 4% active; AID 488856, 2010;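 active means mean inhibition across replicates above about 26%, limit read from the data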;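 further: plate controls were DMSO with caspase-3 for no effect and DMSO wells lacking enzyme for full effect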
UBC13 conf – UBC13 polyubiquitination inhibitors, single-point retest, confirmation, biochemical, TR-FRET, single concentration; shares compounds with UBC13 inh; 1,400 tested, 68% active; inhibition, % at 10 µM; AID 488859, 2010; in the data active means inhibition above about 45%
An asterisk follows results filed as active; [ ] = remark or other dose. Most compounds without a hit are left out; they make up all but 2.5% or so of the library.

`CCOC(=O)Cc1csc(NC(=O)c2sc3nc4ccc(CC)cc4cc3c2N)n1` gave MEKK3 PB1 HTS 101.0, MEKK2mut PB1 HTS 0.0, Rce1 inhib inactive, UBC13 inh -5.4 and MEKK2 WT-MEK5 92.0.
CCCCCCCNC(=O)C1(CC2CC(c3ccc(Cl)cc3)=NO2)CCNCC1 (stereo unspecified) was read as MEKK3 PB1 HTS 106.0, MEKK2mut PB1 HTS 11.0, Rce1 inhib inactive, UBC13 inh 83.3*, MEKK2 WT-MEK5 158.0*, MEKK2wt confirm 150.0, MEKK2mut confirm 22.0, MEKK3 confirm 105.0, Casp3 counter -0.4 and UBC13 conf 80.1*.
`CCN1CCN(c2ccc(N3CCN(C(=O)c4ccc(Br)o4)CC3)nn2)CC1` gave Rce1 inhib inactive and UBC13 inh 10.7.
For CCN(CC)CCOC(=O)c1ccc(N/C=C(/C#N)c2nc(-c3cccc(OC)c3)cs2)cc1 the results were MEKK3 PB1 HTS 31.0*[inhibitor], MEKK2mut PB1 HTS -14.0, Rce1 inhib inactive, UBC13 inh 98.6*, MEKK2 WT-MEK5 93.0, MEKK2wt confirm 78.0, MEKK2mut confirm -38.0, MEKK3 confirm 26.0*, Casp3 counter 0.0 and UBC13 conf -2.3.
C#CCOCCOCCOCCNc1nc(N2CCN(C(=O)[C@H](Cc3ccc(O)cc3)n3cc([C@@H](N)CC(C)C)nn3)CC2)nc(N2CCN(C(=O)[C@H](Cc3cc4ccccc4[nH]3)n3cc([C@@H](N)CC(C)C)nn3)CC2)n1 was read as MEKK3 PB1 HTS 114.0, MEKK2mut PB1 HTS 99.0*, Rce1 inhib inactive, UBC13 inh 80.2*, MEKK2 WT-MEK5 230.0*, MEKK2wt confirm 245.0*, MEKK2mut confirm 93.0*, MEKK3 confirm 112.0, Casp3 counter -4.4 and UBC13 conf 62.2*.
`O=c1c2oc3ccccc3c2[nH]c(=S)n1-c1ccccc1` gave MEKK3 PB1 HTS 126.0, MEKK2mut PB1 HTS 1.0, Rce1 inhib inactive, UBC13 inh inconclusive and MEKK2 WT-MEK5 106.0.
Cn1c(=O)c(NCCO)c2c3c(cccc31)C(=O)c1ccccc1-2 was read as MEKK3 PB1 HTS 104.0, MEKK2mut PB1 HTS 3.0, Rce1 inhib inactive, UBC13 inh inactive and MEKK2 WT-MEK5 98.0.
Screening CC(=O)c1c(N2CCN(CCO)CC2)nc(=S)n(-c2ccccc2)c1C returned MEKK3 PB1 HTS 104.0, MEKK2mut PB1 HTS 1.0, Rce1 inhib inactive, UBC13 inh 0.8 and MEKK2 WT-MEK5 103.0.
For C#CCOCCOCCOCCNc1nc(N2CCN(C(=O)[C@H]([C@@H](C)CC)n3cc([C@@H](N)CC(C)C)nn3)CC2)nc(N2CCN(C(=O)[C@H](Cc3cc4ccccc4[nH]3)n3cc([C@@H](N)Cc4ccc(O)cc4)nn3)CC2)n1 the results were MEKK3 PB1 HTS 115.0, MEKK2mut PB1 HTS 128.0*, Rce1 inhib inactive, UBC13 inh 73.7*, MEKK2 WT-MEK5 270.0*, MEKK2wt confirm 226.0*, MEKK2mut confirm 68.0, MEKK3 confirm 108.0, Casp3 counter 2.3 and UBC13 conf 65.9*.
O=C(CSc1nc(-c2ccc(F)cc2)nc2ccc(F)cc12)Nc1cccc(C(=O)O)c1 was read as MEKK3 PB1 HTS 100.0, MEKK2mut PB1 HTS -1.0, Rce1 inhib inactive, UBC13 inh 10.4 and MEKK2 WT-MEK5 94.0.
`COc1ccccc1-c1nnc(SCC(=O)NNC(=O)c2ccccc2F)n1C` gave UBC13 inh 3.3.
C#CCOCCOCCOCCNc1nc(N2CCN(C(=O)[C@H](CCCCN)n3cc([C@@H](N)CC(C)C)nn3)CC2)nc(N2CCN(C(=O)[C@H](Cc3cc4ccccc4[nH]3)n3cc([C@@H](N)Cc4ccc(O)cc4)nn3)CC2)n1 was read as MEKK3 PB1 HTS 113.0, MEKK2mut PB1 HTS 60.0*, Rce1 inhib inactive, UBC13 inh 103.4*, MEKK2 WT-MEK5 187.0*, MEKK2wt confirm 232.0*, MEKK2mut confirm 89.0*, MEKK3 confirm 110.0, Casp3 counter 2.5 and UBC13 conf 116.2*.
CC(C)n1cnc2c(N(C)c3ccccc3)nc(N(CCN(C)C)Cc3ccccc3)nc21 was read as MEKK3 PB1 HTS 114.0, MEKK2mut PB1 HTS 22.0, Rce1 inhib inactive, UBC13 inh 56.8*, MEKK2 WT-MEK5 175.0*, MEKK2wt confirm 137.0, MEKK2mut confirm 7.0, MEKK3 confirm 103.0, Casp3 counter -4.0 and UBC13 conf 38.5.
For CCN(CC)CCOC(=O)c1ccc(N/C=C(/C#N)c2nc(-c3ccc(OC)c(OC)c3)cs2)cc1 the results were MEKK3 PB1 HTS 29.0*[inhibitor], MEKK2mut PB1 HTS -1.0, Rce1 inhib inactive, UBC13 inh 117.2*, MEKK2 WT-MEK5 94.0, MEKK2wt confirm 53.0, MEKK2mut confirm -45.0, MEKK3 confirm 15.0*, Casp3 counter -2.2 and UBC13 conf 137.9*.
